Records with an inconclusive call do not appear. Entries that show only a call come without a potency. The source made the active and inactive calls. Unless noted, calls follow the shape of the dose curve; as a rule, active = well fitted inhibition curve with a large enough effect; inconclusive = small, poorly fitted or top-dose-only effect; inactive = flat fitted curve, though single readings scatter.
Columns and labels:
[1] = qHTS drug screen for cell cycle checkpoint inhibitors in PARPi-resistant BRCA-mutant ovarian cancer cell lines. (AID 1963452; calls by dose curve); conditions: PEO1/OlaR viability, CellTiter-Glo luminescence, 96 h, stronger effect = lower value
Summary of the method: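 PEO1, PEO4 and PEO1/OlaR ovarian cancer cells, 600 per well, exposed 96 h at 37C to a dilution series. Viability read by CellTiter-Glo luminescence, normalized to DMSO and empty wells; activity summarized as Z-AUC.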

[2] = qHTS for identification of novel therapeutic agents for treatment of microphthalmiaassociated transcription factor (MiT) renal cell carcinoma (RCC) (AID 1963991; calls by dose curve; also: potency is read from the fitted curve at half-maximal effect); conditions: CellTiter-Glo, 48 h; for z-score: stronger effect = lower value
Summary of the method: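 Three TFE3-fusion RCC cell lines (UOK109, UOK124, UOK145), 500 cells/well, were exposed to the 1912-compound MIPE 4.0 library for 48 hours at 37 C. Viability was read by CellTiter-Glo luminescence, normalised to DMSO (100%) and empty wells (0%), with 11-concentration curve fits.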

[3] = qHTS profiling for inhibitors of Plasmodium falciparum proliferation (AID 504749); also: nearly all actives have a fitted effect of over 60% in size; also: potency is read from the fitted curve at half-maximal effect; conditions: P. falciparum in erythrocytes, SYBR Green DNA, 72 h
Summary of the method: (§1)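 SYBR Green fluorescence of parasite DNA, read after lysis and overnight dark incubation, measured growth over 72 h in erythrocyte culture at 0.3% parasitemia and 2.5% hematocrit. Data normalised to DMSO and 0.29 uM artemisinin, with plate-drift correction.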

3D7 = assay: as above; conditions: P. falciparum in erythrocytes, SYBR Green DNA, 72 h; series mostly up to 28.7 µM
Summary of the method: as §1

7G8 = assay: as above; conditions: P. falciparum in erythrocytes, SYBR Green DNA, 72 h; series mostly up to 28.7 µM
Summary of the method: as §1

AA1029 = assay: as above; conditions: P. falciparum in erythrocytes, SYBR Green DNA, 72 h; series mostly up to 28.7 µM
Summary of the method: as §1

ATS189 = assay: as above; conditions: P. falciparum in erythrocytes, SYBR Green DNA, 72 h; series mostly up to 28.7 µM
Summary of the method: as §1

ATS95 = assay: as above; conditions: P. falciparum in erythrocytes, SYBR Green DNA, 72 h; series mostly up to 28.7 µM
Summary of the method: as §1

C2A = assay: as above; conditions: P. falciparum in erythrocytes, SYBR Green DNA, 72 h; series mostly up to 28.7 µM
Summary of the method: as §1

CP185 = assay: as above; conditions: P. falciparum in erythrocytes, SYBR Green DNA, 72 h; series mostly up to 28.7 µM
Summary of the method: as §1

CP191 = assay: as above; conditions: P. falciparum in erythrocytes, SYBR Green DNA, 72 h; series mostly up to 28.7 µM
Summary of the method: as §1

CP192 = assay: as above; conditions: P. falciparum in erythrocytes, SYBR Green DNA, 72 h; series mostly up to 28.7 µM
Summary of the method: as §1

CP194 = assay: as above; conditions: P. falciparum in erythrocytes, SYBR Green DNA, 72 h; series mostly up to 28.7 µM
Summary of the method: as §1

CP201 = assay: as above; conditions: P. falciparum in erythrocytes, SYBR Green DNA, 72 h; series mostly up to 28.7 µM
Summary of the method: as §1

AS120 = assay: as above; conditions: P. falciparum in erythrocytes, SYBR Green DNA, 72 h; series mostly up to 28.7 µM
Summary of the method: as §1

[4] = measured here: PEO1 parental Z-AUC
[5] = TFE3-RCC UOK109 viability, measured here: UOK109 Z-AUC
[6] = TFE3-RCC viability, measured here: UOK124 Z-AUC
[7] = TFE3-RCC viability, measured here: UOK145 Z-AUC
[8] = at 28.7 µM (top of the series), parasite line A
[9] = at 28.7 µM (top of the series), parasite line B
[10] = at 12.8 µM (top of the series), parasite line A
[11] = at 12.8 µM (top of the series), parasite line B

In the case of `CC(c1cc2ccccc2s1)N(O)C(N)=O` (configuration not stated), the Z-AUC [1] is reported as -0.588 (inactive), the Z-AUC [1, 4] is reported as -0.0331 and the Z-AUC ([1]; measured here: PEO4 Z-AUC) is reported as -0.638. For the same compound, the z-score [2, 5] was 0.403, the z-score [2, 6] was 0.701 and the z-score [2, 7] was 0.104. For the same compound, the activity, negative = inhibition [3, 8] was 3.01% (inactive), the activity, negative = inhibition [3, 9] was -4.79% (inactive) and the Potency (3D7) was “inactive”. For the same compound, the Potency (7G8) was “inactive”, the Potency (AA1029) was “inactive” and the Potency (ATS189) was “inactive”. The Potency (ATS95) was “inactive”, the Potency (C2A) was “inactive” and the Potency (CP185) was “inactive”. For the same compound, the Potency (CP191) was “inactive”, the Potency (CP192) was “inactive” and the Potency (CP194) was “inactive”. For the same compound, the outcome (CP201) was “inactive”.
In the case of `Cc1cn[nH]c1`, the Z-AUC [1] is reported as 1.01 (inactive), the Z-AUC [1, 4] is reported as 0.488 and the Z-AUC ([1]; measured here: PEO4 Z-AUC) is reported as 0.423. For the same compound, the activity, negative = inhibition [3, 8] was 7.67% (inactive), the activity, negative = inhibition [3, 9] was 14.9% (inactive) and the Potency (3D7) was “inactive”. The Potency (7G8) was “inactive”, the Potency (AA1029) was “inactive” and the Potency (AS120) was “inactive”. The Potency (ATS189) was “inactive”, the Potency (ATS95) was “inactive” and the Potency (C2A) was “inactive”. The Potency (CP185) was “inactive”, the Potency (CP191) was “inactive” and the Potency (CP192) was “inactive”. For the same compound, the Potency (CP194) was “inactive” and the outcome (CP201) was “inactive”.
In the case of `Oc1cccc(-c2nc(N3CCOCC3)c3oc4ncccc4c3n2)c1`, the Z-AUC [1] is reported as -0.82 (inactive), the Z-AUC [1, 4] is reported as -0.749 and the Z-AUC ([1]; measured here: PEO4 Z-AUC) is reported as -0.797. The Potency ([2]; TFE3-RCC UOK109 viability, active = Z-AUC below -0.8 in all three lines) was 4.81 µM (active), the z-score [2, 5] was -1.31 and the z-score [2, 6] was -1.8. The z-score [2, 7] was -2.03.
For `O=C1CCC(N2C(=O)c3ccccc3C2=O)C(=O)N1` (configuration not stated), the Z-AUC [1] was 0.908 (inactive), the Z-AUC [1, 4] was 0.614 and the Z-AUC ([1]; measured here: PEO4 Z-AUC) was 0.388. It also gave a z-score [2, 5] of 0.392, a z-score [2, 6] of -0.79 and a z-score [2, 7] of 0.456. The activity, negative = inhibition [3, 8] was 3.13% (inactive), the Potency (3D7) was “inactive” and the Potency (7G8) was “inactive”. For the same compound, the Potency (AA1029) was “inactive”, the Potency (AS120) was “inactive” and the Potency (ATS189) was “inactive”. The Potency (ATS95) was “inactive”, the Potency (C2A) was “inactive” and the Potency (CP185) was “inactive”. For the same compound, the Potency (CP191) was “inactive”, the Potency (CP192) was “inactive” and the Potency (CP194) was “inactive”. The outcome (CP201) was “inactive”.
In the case of `N[C@@H]1CONC1=O`, the Z-AUC [1] is reported as -0.0127 (inactive), the Z-AUC [1, 4] is reported as 1.55 and the Z-AUC ([1]; measured here: PEO4 Z-AUC) is reported as 1.43. It also gave a z-score [2, 5] of 0.394, a z-score [2, 6] of 0.295 and a z-score [2, 7] of 0.675. The activity, negative = inhibition [3, 8] was -21% (inactive), the activity, negative = inhibition [3, 9] was -17% (inactive) and the Potency (3D7) was “inactive”. For the same compound, the Potency (7G8) was “inactive”, the Potency (AA1029) was “inactive” and the Potency (AS120) was “inactive”. For the same compound, the Potency (ATS189) was “inactive”, the Potency (ATS95) was “inactive” and the Potency (C2A) was “inactive”. For the same compound, the Potency (CP185) was “inactive”, the Potency (CP191) was “inactive” and the Potency (CP192) was “inactive”. For the same compound, the Potency (CP194) was “inactive” and the outcome (CP201) was “inactive”.
For `NC(=O)c1ccc(-c2nc(-c3ccc4c(c3)OCO4)c(-c3ccccn3)[nH]2)cc1`, the Z-AUC [1] was 0.53 (inactive), the Z-AUC [1, 4] was 1.15 and the Z-AUC ([1]; measured here: PEO4 Z-AUC) was 0.909. For the same compound, the z-score [2, 5] was 0.874, the z-score [2, 6] was 1.69 and the z-score [2, 7] was 0.197.
With `Cc1oncc1C(=O)Nc1ccc(C(F)(F)F)cc1` the Z-AUC [1] was 0.594 (inactive), the Z-AUC [1, 4] was 0.454 and the Z-AUC ([1]; measured here: PEO4 Z-AUC) was 0.504. The activity, negative = inhibition [3, 10] was -4.31% (inactive), the activity, negative = inhibition [3, 11] was 9.52% (inactive) and the Potency (3D7) was “inactive”. The Potency (7G8) was 3.55 µM (active), the Potency (AA1029) was “inactive” and the Potency (AS120) was “inactive”. The Potency (ATS189) was “inactive”, the Potency (ATS95) was “inactive” and the Potency (C2A) was “inactive”. For the same compound, the Potency (CP185) was “inactive”, the Potency (CP192) was “inactive” and the Potency (CP194) was “inactive”. For the same compound, the outcome (CP201) was “inactive”.
For `N#Cc1ccc(C(c2ccc(C#N)cc2)n2cncn2)cc1`, the Z-AUC [1] was 1.61 (inactive), the Z-AUC [1, 4] was 1.56 and the Z-AUC ([1]; measured here: PEO4 Z-AUC) was 1.79. The activity, negative = inhibition [3, 10] was 0.0131% (inactive), the activity, negative = inhibition [3, 11] was 3.12% (inactive) and the Potency (3D7) was “inactive”. For the same compound, the Potency (7G8) was “inactive”, the Potency (AA1029) was “inactive” and the Potency (AS120) was “inactive”. The Potency (ATS189) was “inactive”, the Potency (ATS95) was “inactive” and the Potency (C2A) was “inactive”. The Potency (CP185) was “inactive”, the Potency (CP191) was “inactive” and the Potency (CP192) was “inactive”. The Potency (CP194) was “inactive” and the outcome (CP201) was “inactive”.
With `OCCn1cc(-c2cnc3nnn(Cc4ccc5ncccc5c4)c3n2)cn1` the Z-AUC [1] was -0.182 (inactive), the Z-AUC [1, 4] was 0.0266 and the Z-AUC ([1]; measured here: PEO4 Z-AUC) was 0.506. For the same compound, the z-score [2, 5] was 0.421, the z-score [2, 6] was 0.338 and the z-score [2, 7] was 0.859.

From PubChem BioAssay (NCATS)
